Measurements as given in PubChem BioAssay (NCATS).
Where “and” joins values, the source holds several entries; their conditions need not be identical. Equal values may be shown once. Results filed as inconclusive are left out. A call without a number means that no potency is given here. Calls of active or inactive are those of the source. Unless noted, the call rests on the fitted dose curve.

What was measured:
[1] = qHTS assay for small molecule antagonists of peroxisome proliferator-activated receptor delta signaling (AID 588535; active means well fitted inhibition curve with a large enough effect in the signal ratio, with a control signal flat, not every such curve was filed as active; the % refers to the signal ratio;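 on max response: cells co-treated with a PPAR-delta agonist as stimulator during compound exposure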); conditions: HEK293T PPARd-UAS-bla, beta-lactamase FRET ratio, 18 h; 460 nm channel
Procedure, shortened: (§1)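 Antagonist-mode qHTS using GeneBLAzer PPAR-delta-UAS-bla HEK293T cells; compound exposure 18 hrs at 37 C over a titration. Ratiometric CCF4 fluorescence at 460/530 nm; concentration-response points fitted to the Hill equation.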

[2] = target: Peroxisome proliferator-activated receptor delta (Homo sapiens) (UniProt Q03181); experiment: as above; conditions: HEK293T PPARd-UAS-bla, beta-lactamase FRET ratio, 18 h; series mostly up to 76.7 µM
Peroxisome proliferator-activated receptor delta (Homo sapiens), sequence (Q03181 whole entry, looked up): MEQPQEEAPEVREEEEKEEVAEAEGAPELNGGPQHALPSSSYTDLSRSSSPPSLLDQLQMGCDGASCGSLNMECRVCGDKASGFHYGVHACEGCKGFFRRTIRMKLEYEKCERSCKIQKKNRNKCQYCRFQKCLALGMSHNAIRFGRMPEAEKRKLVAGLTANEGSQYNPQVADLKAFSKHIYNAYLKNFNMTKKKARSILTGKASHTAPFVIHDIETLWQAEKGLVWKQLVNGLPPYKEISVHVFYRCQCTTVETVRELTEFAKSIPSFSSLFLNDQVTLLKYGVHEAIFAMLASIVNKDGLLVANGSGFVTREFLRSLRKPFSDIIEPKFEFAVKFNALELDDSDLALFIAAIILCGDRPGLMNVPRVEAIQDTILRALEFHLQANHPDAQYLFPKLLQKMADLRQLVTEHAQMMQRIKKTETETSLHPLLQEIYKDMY
Procedure, shortened: as §1

[3] = target: Peroxisome proliferator-activated receptor gamma (Homo sapiens) (UniProt P37231); experiment: qHTS assay for small molecule agonists of peroxisome proliferator-activated receptor gamma signaling (AID 588536; active means well fitted curve in the direction sought with a large enough effect in the signal ratio, with a control signal flat, not every such curve was filed as active; the % refers to the signal ratio); conditions: HEK293 PPARg-UAS-bla, beta-lactamase ratio, 16 h, percent of rosiglitazone response, DMSO as zero; series mostly up to 76.7 µM
Peroxisome proliferator-activated receptor gamma (Homo sapiens), sequence (P37231 whole entry, looked up): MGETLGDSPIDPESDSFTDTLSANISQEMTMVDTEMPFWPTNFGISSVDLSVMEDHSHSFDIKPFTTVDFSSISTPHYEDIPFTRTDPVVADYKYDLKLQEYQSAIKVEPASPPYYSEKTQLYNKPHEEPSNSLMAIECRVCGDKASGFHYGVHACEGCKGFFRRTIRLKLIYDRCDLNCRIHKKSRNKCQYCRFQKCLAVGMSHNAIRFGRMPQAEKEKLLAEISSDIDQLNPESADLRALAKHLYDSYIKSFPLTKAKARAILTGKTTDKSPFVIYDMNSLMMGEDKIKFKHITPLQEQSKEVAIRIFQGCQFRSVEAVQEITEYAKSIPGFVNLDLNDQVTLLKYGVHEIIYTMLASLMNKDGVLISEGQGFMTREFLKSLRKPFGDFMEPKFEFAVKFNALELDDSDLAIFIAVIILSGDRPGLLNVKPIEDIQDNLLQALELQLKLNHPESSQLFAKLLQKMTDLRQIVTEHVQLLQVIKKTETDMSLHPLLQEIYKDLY
Procedure, shortened: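 Using GeneBLAzer HEK293 cells, response was quantified by CCF4 fluorescence and normalized between basal DMSO (0%) and rosiglitazone 2 uM (100%); curves yielded half-maximal stimulation concentration and efficacy.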

[4] = target: Vitamin D3 receptor (Homo sapiens) (UniProt P11473); experiment: qHTS assay for small molecule antagonists of vitamin D receptor signaling (AID 588541); conditions: HEK293T VDR-UAS-bla, beta-lactamase ratio, antagonist mode; series mostly up to 76.7 µM;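 further: receptor activated by calcitriol during compound treatment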
Vitamin D3 receptor (Homo sapiens), sequence (P11473 whole entry, looked up): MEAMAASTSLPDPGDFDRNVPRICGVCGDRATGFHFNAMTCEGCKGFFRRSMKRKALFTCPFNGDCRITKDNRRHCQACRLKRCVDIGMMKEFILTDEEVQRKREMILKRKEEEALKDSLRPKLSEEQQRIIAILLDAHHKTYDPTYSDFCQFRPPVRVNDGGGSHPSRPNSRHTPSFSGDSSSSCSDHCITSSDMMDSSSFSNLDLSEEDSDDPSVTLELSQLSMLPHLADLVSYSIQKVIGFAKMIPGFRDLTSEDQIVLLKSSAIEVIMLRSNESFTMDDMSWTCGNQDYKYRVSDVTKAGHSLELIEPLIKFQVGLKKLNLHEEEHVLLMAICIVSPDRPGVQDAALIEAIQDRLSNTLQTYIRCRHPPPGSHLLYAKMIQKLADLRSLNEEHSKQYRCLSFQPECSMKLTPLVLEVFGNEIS
Procedure, shortened: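 Antagonist-mode beta-lactamase reporter assay: HEK293T VDR-UAS-bla cells were exposed to titrated compound alongside 1-alpha,25-dihydroxyvitamin D3 at 3 nM final for 16 h. Values were normalized to the 50 nM agonist control and DMSO basal, with IC50 and efficacy from Hill equation fits.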

[5] = target: Vitamin D3 receptor (Homo sapiens) (UniProt P11473); experiment: qHTS assay for small molecule agonists of vitamin D receptor signaling (AID 588543); conditions: HEK293T VDR-UAS-bla, beta-lactamase ratio, 16 h; series mostly up to 76.8 µM
Procedure, shortened: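 Reporter cells (HEK293T, VDR-UAS-bla) were seeded in medium with 2% charcoal-stripped serum and incubated 5 h, then compounds in concentration series were added for 16 h at 37 °C. Stimulation was scaled between DMSO basal and 50 nM 1α,25-dihydroxyvitamin D3.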

[6] = qHTS assay for small molecule agonists of retinoid X receptor alpha signaling (AID 588544); conditions: HEK293T RXRa-UAS-bla, beta-lactamase reporter, 18 h; 530 nm emission
[7] = target: Retinoic acid receptor RXR-alpha (Homo sapiens) (UniProt P19793); experiment: as above; conditions: HEK293T RXRa-UAS-bla, beta-lactamase reporter, 18 h; series mostly up to 76.7 µM
Retinoic acid receptor RXR-alpha (Homo sapiens), sequence (P19793 whole entry, looked up): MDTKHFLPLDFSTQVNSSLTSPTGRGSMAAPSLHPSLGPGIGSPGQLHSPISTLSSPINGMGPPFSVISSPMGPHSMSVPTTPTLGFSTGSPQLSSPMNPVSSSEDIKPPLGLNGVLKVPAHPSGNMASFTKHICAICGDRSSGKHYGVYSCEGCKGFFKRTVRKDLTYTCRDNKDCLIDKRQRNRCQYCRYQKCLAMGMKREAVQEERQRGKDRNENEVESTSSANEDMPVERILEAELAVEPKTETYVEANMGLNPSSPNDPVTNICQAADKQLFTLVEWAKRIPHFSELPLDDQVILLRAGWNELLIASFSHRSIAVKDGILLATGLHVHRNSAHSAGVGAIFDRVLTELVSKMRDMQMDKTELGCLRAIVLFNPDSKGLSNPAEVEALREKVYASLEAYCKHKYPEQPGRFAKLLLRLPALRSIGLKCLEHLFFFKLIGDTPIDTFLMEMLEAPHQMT

[8] = target: Thyroid hormone receptor beta (Homo sapiens) (UniProt P10828); experiment: qHTS assay for small molecule agonists of thyroid hormone receptor beta signaling (AID 588545); conditions: TR-UAS-bla GripTite HEK 293, beta-lactamase ratio, agonist mode, 18 h, percent of T3 response, DMSO as zero; series mostly up to 76.7 µM
Thyroid hormone receptor beta (Homo sapiens), sequence (P10828 whole entry, looked up): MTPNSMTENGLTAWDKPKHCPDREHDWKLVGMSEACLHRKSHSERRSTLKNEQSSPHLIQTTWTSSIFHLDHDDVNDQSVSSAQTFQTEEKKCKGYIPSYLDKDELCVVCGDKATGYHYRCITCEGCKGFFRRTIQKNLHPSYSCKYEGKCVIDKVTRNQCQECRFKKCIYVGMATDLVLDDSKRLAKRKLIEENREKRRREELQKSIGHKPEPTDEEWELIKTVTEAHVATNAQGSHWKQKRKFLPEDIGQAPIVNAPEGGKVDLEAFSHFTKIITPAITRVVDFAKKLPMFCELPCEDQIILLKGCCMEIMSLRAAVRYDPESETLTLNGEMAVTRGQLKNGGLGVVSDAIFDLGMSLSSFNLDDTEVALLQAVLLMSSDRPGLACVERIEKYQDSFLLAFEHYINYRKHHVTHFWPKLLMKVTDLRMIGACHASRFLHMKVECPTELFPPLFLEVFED
Procedure, shortened: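 In this cell-based screen, titrated compounds act on HEK 293 cells held in medium with 2% charcoal/dextran FBS, NEAA and pyruvate for 18 hrs at 37 C. Responses are expressed relative to T3 (10 nM) as 100% and basal DMSO as 0%.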

[9] = qHTS assay for small molecule antagonists of retinoid X receptor alpha signaling (AID 588546; active means well fitted inhibition curve with a large enough effect in the signal ratio, with a control signal flat, not every such curve was filed as active; the % refers to the signal ratio;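 further: cells stimulated with 9-cis-retinoic acid as agonist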); conditions: HEK293T RXRa-UAS-bla, beta-lactamase ratio, antagonist mode; measured here: W530 green channel, cytotoxicity proxy
Procedure, shortened: (§2)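 Beta-lactamase reporter inhibition, read as CCF4 fluorescence ratio (ex 405, em 460/530 nm) after 2 h at RT. HEK293T UAS-bla cells, 2500/well, were stimulated with 9-cis-RA at 500 or 100 nM final alongside test compound for 18 h at 37 C.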

[10] = target: Retinoic acid receptor RXR-alpha (Homo sapiens) (UniProt P19793); experiment: as above; conditions: HEK293T RXRa-UAS-bla, beta-lactamase ratio, antagonist mode
Procedure, shortened: as §2

[11] = target: Thyroid hormone receptor beta (Homo sapiens) (UniProt P10828); experiment: qHTS assay for small molecule antagonists of thyroid hormone receptor beta signaling (AID 588547; active means well fitted inhibition curve with a large enough effect in the signal ratio, with a control signal flat, not every such curve was filed as active; the % refers to the signal ratio;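 further: cells stimulated with 0.4 nM T3 agonist during compound exposure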); conditions: TR-UAS-bla HEK293, beta-lactamase ratio, antagonist mode, 18 h
Procedure, shortened: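 Inhibition of T3-driven (0.4nM final) beta-lactamase reporter activity was measured over 0.59 nM to 92 uM compound after 18 h at 37 C. The cells were GripTite HEK293 TR-UAS-bla in charcoal/dextran-stripped serum, with CCF4 ratio read-out and IC50 from Hill fits.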

[12] = target: Voltage-gated inwardly rectifying potassium channel KCNH2 (Homo sapiens) (UniProt Q12809); experiment: qHTS Assay for Small Molecule Inhibitors of the Human hERG Channel Activity (AID 588834; active means well fitted inhibition curve with a large enough effect;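 further: top concentration of the series differs between compounds; lower thallium flux fluorescence means stronger hERG block; nearly all actives have a fitted effect of over 50% in size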); conditions: U2OS BacMam hERG, FluxOR thallium flux fluorescence; series mostly up to 92.2 µM
Voltage-gated inwardly rectifying potassium channel KCNH2 (Homo sapiens), sequence (Q12809 whole entry, looked up): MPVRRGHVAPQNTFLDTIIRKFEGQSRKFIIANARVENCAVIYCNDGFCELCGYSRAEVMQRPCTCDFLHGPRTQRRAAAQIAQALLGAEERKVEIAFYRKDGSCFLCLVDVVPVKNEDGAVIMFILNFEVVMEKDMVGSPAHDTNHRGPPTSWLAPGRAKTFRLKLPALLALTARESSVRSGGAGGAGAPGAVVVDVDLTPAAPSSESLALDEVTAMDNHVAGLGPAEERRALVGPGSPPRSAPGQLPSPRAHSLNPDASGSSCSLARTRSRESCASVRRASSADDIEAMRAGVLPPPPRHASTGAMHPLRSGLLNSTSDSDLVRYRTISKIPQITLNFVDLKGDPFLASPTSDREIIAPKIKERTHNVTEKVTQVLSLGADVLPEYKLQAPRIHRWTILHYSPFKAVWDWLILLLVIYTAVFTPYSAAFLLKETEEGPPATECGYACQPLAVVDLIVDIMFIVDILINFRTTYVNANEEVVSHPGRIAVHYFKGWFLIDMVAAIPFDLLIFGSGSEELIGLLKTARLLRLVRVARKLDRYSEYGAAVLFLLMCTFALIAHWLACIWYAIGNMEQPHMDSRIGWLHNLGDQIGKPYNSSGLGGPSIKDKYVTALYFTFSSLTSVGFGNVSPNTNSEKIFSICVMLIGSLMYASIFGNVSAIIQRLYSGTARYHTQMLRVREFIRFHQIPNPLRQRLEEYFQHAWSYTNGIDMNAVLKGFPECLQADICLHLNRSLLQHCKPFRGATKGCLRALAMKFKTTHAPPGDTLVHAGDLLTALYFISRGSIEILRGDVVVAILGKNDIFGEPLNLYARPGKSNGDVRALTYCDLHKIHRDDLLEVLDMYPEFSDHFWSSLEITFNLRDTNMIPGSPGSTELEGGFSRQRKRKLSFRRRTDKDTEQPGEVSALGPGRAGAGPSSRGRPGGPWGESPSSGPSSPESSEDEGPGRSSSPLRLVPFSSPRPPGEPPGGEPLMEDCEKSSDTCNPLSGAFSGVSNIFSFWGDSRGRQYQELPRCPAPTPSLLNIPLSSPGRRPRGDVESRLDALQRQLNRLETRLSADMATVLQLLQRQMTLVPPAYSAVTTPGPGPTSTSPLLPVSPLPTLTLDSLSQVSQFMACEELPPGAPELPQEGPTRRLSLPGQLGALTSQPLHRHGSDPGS
Procedure, shortened: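 Step 1: BacMam hERG transduction of U2OS, 4 hrs RT. Step 2: overnight 37 °C, plate 2000 cells/well, 4 hr. Step 3: FluxOR load, compound 10 min, stimulate, read fluorescence.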

[13] = qHTS assay for small molecule agonists of the antioxidant response element (ARE) signaling pathway (AID 651741; active means well fitted activation curve with a large enough effect in the signal ratio; the % refers to the signal ratio; further: potency means the concentration at half of the fitted maximal effect); conditions: HepG2 ARE-bla reporter, beta-lactamase FRET ratio, 16 h; series mostly up to 96 µM
Procedure, shortened: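 Agonist activity is measured as ARE-driven beta-lactamase expression in a stable HepG2 reporter line, using 16 h compound treatment at 37 C and a FRET substrate fluorescence readout after 2 h.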

[14] = qHTS assay for small molecule activators of the p53 signaling pathway (AID 651743; active means well fitted activation curve with a large enough effect in the signal ratio, not every such curve was filed as active; the % refers to the signal ratio); conditions: HCT-116 p53RE-bla, beta-lactamase FRET ratio, 16 h; stronger effect = higher value
Procedure, shortened: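 A beta-lactamase reporter under p53 response element control, stably carried by HCT-116 cells, reported pathway activation. Test compounds were applied for 16 hours at 37 C, and fluorescence was measured 2 hours after adding the B/G FRET substrate.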

[15] = qHTS assay for small molecule disruptors of the mitochondrial membrane potential - 1 hr assay (AID 651754); conditions: series mostly up to 92.2 µM; further: nearly all actives have a fitted effect of over 35% in size
Procedure, shortened: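 In this qHTS format, a 1 hr compound treatment of HepG2 cells precedes Mito-MPS staining, and membrane potential is judged from aggregate (red) against monomer (green) fluorescence intensity.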

[16] = qHTS assay for small molecule activators of the nuclear factor-kappa B (NF-kB) signaling pathway (AID 651749; active means well fitted activation curve with a large enough effect in the signal ratio; the % refers to the signal ratio); conditions: NF-kB-bla ME-180 cells, beta-lactamase FRET ratio, 16 h; stronger effect = higher value
Procedure, shortened: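 FRET-based beta-lactamase detection in ME-180 cells reports NF-kB response-element-driven transcription following overnight (16 hr) compound treatment.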

[17] = target: Peroxisome proliferator-activated receptor gamma (Homo sapiens) (UniProt P37231); experiment: qHTS assay for small molecule antagonists of peroxisome proliferator-activated receptor gamma signaling (AID 588537; active means well fitted inhibition curve with a large enough effect in the signal ratio, with a control signal flat, not every such curve was filed as active; the % refers to the signal ratio;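 further: reporter cells co-stimulated with 50 nM rosiglitazone agonist during compound treatment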); conditions: HEK293 PPARg-UAS-bla, beta-lactamase ratio, antagonist mode; series mostly up to 76.8 µM
Procedure, shortened: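 Cell-based beta-lactamase assay; GW9662 served as the antagonist control. Stimulation used rosiglitazone, final 50 nM, 16 h, 37 C.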

SMILES | max response [1] | Potency [2] | outcome [3] | outcome [4] | outcome [5] | max response [6] | outcome [7] | outcome [8] | max response [9] | max response [10] | activity change % (negative = inhibition) [11] | Potency [12] | Potency [13] | activation [14] | Potency [15] | activation [16] | outcome [17]
CCCCCNCCCCC | -18.6% | inactive | inactive | inactive | inactive | 1.44% and -10.1% | inactive | inactive | -1.51% and -1.45% | 4.32% (inactive) and 13.3% (inactive) | -1.69% (inactive) and -17.1% (inactive) | inactive | inactive | -2.16% (inactive) and -1.29% (inactive) | inactive |  | 
CC(=O)OCc1ccco1 | -12.4% | inactive | inactive | inactive | inactive | 9.34% | inactive |  | -0.347% | 29.2% (inactive) | -12.4% (inactive) | inactive |  |  | inactive | 0.228% (inactive) | 
c1ccc2[nH]cnc2c1 |  |  | inactive | inactive | inactive | -10.3% | inactive | inactive |  |  | 2.62% (inactive) | inactive |  | 0.533% (inactive) |  | 1.42% (inactive) | inactive
Cc1ccc(C(C)(C)C)cc1 | -8.71% | inactive | inactive |  | inactive | -4.76% | inactive |  | -11.6% | 4.12% (inactive) | 14% (inactive) | inactive | inactive | -7.08% (inactive) | inactive |  | 
O=C(O)c1c(Cl)cccc1Cl |  |  | inactive |  |  | -13.5% | inactive | inactive | 2.22% | 13.3% (inactive) | 3.89% (inactive) | inactive | inactive | -0.426% (inactive) |  |  | inactive
OCCO |  |  | inactive | inactive |  | 7.28% | inactive | inactive | 0.506% | 11.2% (inactive) | 21% (inactive) | inactive | inactive | -3.22% (inactive) |  | -0.33% (inactive) | 
C[C@@H]1CC2(OC3C[C@@]4(C)C5=CC[C@H]6C(C)(C)C(O[C@@H]7OC[C@@H](O)[C@H](O)[C@H]7O)CC[C@@]67C[C@@]57CC[C@]4(C)C31)OC(O)C1(C)OC21 (some centres not stated) |  |  |  | inactive |  |  |  |  |  |  |  | inactive | 75 µM (active) | -4.93% (inactive) |  | -1.92% (inactive) | 
CNC(=O)N(c1ccccc1)c1ccccc1 |  |  | inactive |  |  | -17.1% | inactive | inactive | 12.2% | -3.69% (inactive) | 10.1% (inactive) | inactive |  | 0.514% (inactive) | inactive | 0.192% (inactive) | 
Cc1cccc(C(=O)O)c1[N+](=O)[O-] |  |  | inactive | inactive | inactive | -4.96% | inactive | inactive |  |  | -11.8% (inactive) | inactive |  | 1.31% (inactive) | inactive | -0.935% (inactive) | inactive
CC(=O)CCc1ccccc1 |  |  | inactive | inactive | inactive | -7.54% | inactive | inactive | -0.836% | 0.594% (inactive) | 12% (inactive) | inactive | inactive | -1.61% (inactive) | inactive | 0.0566% (inactive) | 
NC(=O)c1ccccc1[N+](=O)[O-] | -1.98% | inactive | inactive |  |  | -9.31% | inactive | inactive | 3.46% | 0.827% (inactive) | 5.01% (inactive) | inactive | inactive | -0.853% (inactive) |  | -0.661% (inactive) | inactive
NC(=O)NC(N)=O | 34.3% | inactive | inactive |  |  | 6.09% | inactive | inactive | -1.82% | 66.5% (inactive) | 9.23% (inactive) | inactive | inactive | -4.91% (inactive) | inactive |  | 
O=C(O)CNC(=O)c1ccc(CO)o1 | 35.1% | inactive | inactive |  |  | -18.2% | inactive |  | 2.84% | -8.36% (inactive) | -8.36% (inactive) | inactive | inactive | -3.47% (inactive) | inactive | 0.936% (inactive) | inactive
Cc1ccccc1Br |  |  | inactive | inactive |  | -14.2% | inactive |  | 1.58% |  |  | inactive | inactive |  | inactive | -0.604% (inactive) | 
CC1=C(/C=C/C(C)=C/C=C/C(C)=C\C=O)C(C)(C)CCC1 |  |  |  |  | inactive |  |  | inactive |  |  | -14.6% (inactive) |  | 37.6 µM (active) | 8.65% (inactive) | inactive | -1.57% (inactive) | 
CCCCC(CC)CNCC(CC)CCCC (configuration not stated) | 11.3% | inactive |  | inactive | inactive | 2.31% | inactive |  | 0.349% |  | 4.7% (inactive) |  | inactive |  |  | -0.684% (inactive) | 
CCCCC(CC)C(=O)O (configuration not stated) | 18% | inactive | inactive |  |  | 12.4% | inactive | inactive | -3.23% | 4.48% (inactive) | -2.96% (inactive) | inactive | inactive |  | inactive |  | inactive
Cc1cccc(C)c1[N+](=O)[O-] | 9.63% and 31.4% |  | inactive | inactive | inactive | 18.2% and 6.02% | inactive | inactive | 3.43% and -1.96% | -16.7% (inactive) and -18.1% (inactive) | 3.5% (inactive) and -3.75% (inactive) | inactive | inactive |  | inactive |  | inactive
[O-]/[N+](=N\O)c1ccccc1 |  |  | inactive | inactive | inactive |  |  | inactive |  |  |  | inactive |  | -2.28% (inactive) |  |  | 
CCC=O | -3.11% | inactive | inactive | inactive | inactive | 2.22% | inactive |  | -6.66% | 0.991% (inactive) | -3.74% (inactive) | inactive | inactive | -0.942% (inactive) |  | -1.21% (inactive) | 
Cc1cccc2ccccc12 |  |  | inactive | inactive | inactive | -13.1% | inactive | inactive | -10.1% | 0.915% (inactive) | 12.2% (inactive) | inactive | inactive | -1.93% (inactive) | inactive | -1.12% (inactive) | inactive
Cc1cccc2cccnc12 | -4.69% | inactive | inactive |  | inactive | -2.92% | inactive | inactive |  |  | -0.45% (inactive) | inactive |  | -4.27% (inactive) |  |  | inactive
